This is an account of results in the supplement of paper PMC13380429.

Values without a mark were called inactive.

In one assay the test system is Vero E6 infected with SARS-CoV-2. Kind of assay: inhibition of SARS-CoV-2 cytopathic effect; higher = more antiviral protection, active = above 15. As to conditions: 1 nM; 48 h.
As for `CN(C)CCNc1nc2cc(O)ccc2c2c1C(=O)c1ccccc1-2`, the “inhibition of SARS-CoV-2 cytopathic effect” value (“inhibition” for short) is 0.16%.
Regarding `CC(C)(O)CC(=O)O` [beta-hydroxy-beta-methylbutyrate], the “inhibition” value was 3.1%.
Same read-out and setting: the figure for `CNCc1ccc(C)c(NC(=O)c2ccc(Nc3nc(-c4ccccc4)c4ccccc4n3)cc2)c1` is -4.56%.
With `CCc1cc(O)c(Oc2ccc(C(N)=O)cc2F)cc1F`, the “inhibition” value is 0.22%.
On to `Nc1ccccc1S(N)(=O)=O` [2-aminobenzenesulfonamide], for which the “inhibition” value was 0.91%.
On to `Cc1ccc(S(=O)(=O)Cc2nc(-c3ccc(C(=O)NCc4cccnc4)cc3)oc2C)cc1`, for which the “inhibition” value was -2.69%.

The assay is the same for the next values; noted with them: 8.33 nM; 48 h.
Take `O=C(O)c1ccccc1-c1ccc(C(F)(F)F)cc1` [xenalipin]: the “inhibition” value was 1.65%.
On to `Oc1cc2c(cc1O)[C@H](Cc1cccc3ccccc13)NCC2`, for which the “inhibition” value is -0.02%.
Consider `CCOC(=S)SSC(=S)OCC` [dixanthogen], for which the “inhibition” value is -1.61%.
On to `C=CCNc1c(O)cc2c(O)c1C[C@@H](C)C[C@H](OC)[C@H](O)[C@@H](C)/C=C(\C)[C@H](OC(N)=O)[C@@H](OC)/C=C\C=C(/C)C(=O)N2` [retaspimycin], for which the “inhibition” value is 0.93%.
For the compound `C=C[C@@H]1C[C@]1(NC(=O)[C@@H]1C[C@@H](Oc2ncc(OC)c3ccc(Cl)cc23)CN1C(=O)[C@@H](NC(=O)OC(C)(C)C)C(C)(C)C)C(=O)NS(=O)(=O)C1CC1` [asunaprevir], the “inhibition” value is 0.38%.
In the case of `O=C(Nc1ccccc1C(=O)Nc1ccc(CCO)cc1)c1ccc([N+](=O)[O-])cc1`, the “inhibition” value is 0.23%.
For `Nc1ccc(S(=O)(=O)Nc2ccnn2-c2ccccc2)cc1` [sulfaphenazole], the “inhibition” value was 2.26%.
In the case of `CO/N=C(\C(=O)N[C@@H]1C(=O)N2C(C(=O)O)=C(CSc3nc(C)c(CC(=O)O)s3)CS[C@H]12)c1csc(N)n1` [cefodizime], the “inhibition” value is -0.68%.
Take `C[C@H](CCC(=O)O)[C@H]1CC[C@H]2[C@@H]3C[C@H](O)[C@@H]4C[C@H](O)CC[C@]4(C)[C@H]3CC[C@]12C` [Hyodeoxycholic acid (HDCA)]: the “inhibition” value is 0.2%.
For the compound `CC1=C(/C=C/C(=C/C=C/C(C)=C/C(=O)O)c2ccc(C)cc2)C(C)(C)CCC1`, the “inhibition” value was 2.92%.
As to `NC(N)=Nc1nc(CSCC/C(N)=N/S(N)(=O)=O)cs1` [Famotidine], the “inhibition” value was 0.44%.
As to `Cc1cc(-c2nc(C(=O)Nc3cn(C4CCOCC4)nc3C(N)=O)co2)ccn1`, the “inhibition” value is -3.32%.
`COc1ccc(-c2cc(C(F)F)nn2-c2ccc(S(N)(=O)=O)cc2)cc1F` [deracoxib]: the “inhibition” value is -0.35%.
Turning to `CSC[C@H](N)C(=O)O` [S-methylcysteine], the “inhibition” value was 3.63%.
For `CS(=O)(=O)c1ccc([C@@H](O)[C@@H](CF)NC(=O)C(Cl)Cl)cc1` [florfenicol], the “inhibition” value was -3.73%.
Same read-out and setting: the value for `CC1(C)CCC(C)(C)c2cc(Cn3cccn3)c(/C=C/c3ccc(C(=O)O)cc3)cc21` [palovarotene] was 1.22%.
As to `O=C(O)[C@H](Cc1c[nH]c2ccccc12)N1C(=O)c2ccccc2C1=O`, the “inhibition” value was 3.8%.
For `Cc1cc(C(=O)Nc2nc3cccc(Cl)c3n2[C@@H]2CCCCN(C(=O)/C=C/CN(C)C)C2)ccn1`, the “inhibition” value is -0.94%.
As to `N[C@H]1CC[C@H](N[C@@H]2C[C@H]2c2ccccc2)CC1`, the “inhibition” value was 2.24%.
For the compound `CNC(=O)[C@@H](NC(=O)[C@H](CC(C)C)[C@H](O)C(=O)NO)C(C)(C)C` [marimastat], the “inhibition” value is 2.33%.
As for `CC(=O)N[C@@H](CC(=O)O)C(=O)N[C@@H](CCC(=O)O)C(=O)O` [spaglumic-acid], the “inhibition” value is -1.97%.
Regarding `C=CC(=O)c1ccc2ccccc2c1` [JAK3-inhibitor-V], the “inhibition” value was -1.7%.
In the case of `Nc1nc(N)nc(-c2cc(Cl)ccc2Cl)n1` [irsogladine], the “inhibition” value was 1.38%.
On to `S=C=Nc1ccc(N=C=S)cc1` [bitoscanate], for which the “inhibition” value was 0.45%.
Regarding `COc1ccc(-c2oc3c(CC=C(C)C)c(O)cc(O)c3c(=O)c2O)cc1` [icaritin], the “inhibition” value is 0.17%.
Take `C[C@@H]1CN(c2c(F)c(N)c3c(=O)c(C(=O)O)cn(C4CC4)c3c2F)C[C@H](C)N1` [sparfloxacin]: the “inhibition” value is 2.09%.
Take `CN(C)c1cccc(-c2c3c(=O)n(-c4ccccc4Cl)[nH]c3cc(=O)n2C)c1`: the “inhibition” value was 2.2%.
On the same count and under the same terms, the figure for `Cc1ncc(CSSCc2cnc(C)c(O)c2CO)c(CO)c1O` [pyritinol] is 1.16%; for `CCCN(CCC)[C@H]1CCc2ccc(O)cc2C1` [7-hydroxy-DPAT] it is 2.39%; for `CN(C)Cc1c(C(=O)NCCOc2ccc(C(=O)NO)cc2)oc2ccccc12` it is 3.14%.
Same read-out and setting: the value for `CCn1c(-c2nonc2N)nc2cncc(C(=O)N3CC[C@H](N)C3)c21` was 3.31%; that for `CC1(C)OC[C@@H](COC(=O)CCc2ccc(OC[C@@H](O)CNCCNC(=O)N3CCOCC3)cc2)O1` [landiolol] was -4.59%; that for `C[C@@H](NC(=O)c1ncnc(N)c1Cl)c1ncc(C(=O)Nc2cc(C(F)(F)F)c(Cl)cn2)s1` was 6.23%.
The same measure, in the same setting: the figure for `CN(C)CCNc1nc2cc(O)ccc2c2c1C(=O)c1ccccc1-2` is 1.19%; for `CC(C)(O)CC(=O)O` [beta-hydroxy-beta-methylbutyrate] it is -2.04%.
Regarding `CNCc1ccc(C)c(NC(=O)c2ccc(Nc3nc(-c4ccccc4)c4ccccc4n3)cc2)c1`, the “inhibition” value is -2.52%.
Consider `CCc1cc(O)c(Oc2ccc(C(N)=O)cc2F)cc1F`, for which the “inhibition” value was -0.22%.
With `Nc1ccccc1S(N)(=O)=O` [2-aminobenzenesulfonamide], the “inhibition” value was 2.45%.
In the case of `Cc1ccc(S(=O)(=O)Cc2nc(-c3ccc(C(=O)NCc4cccnc4)cc3)oc2C)cc1`, the “inhibition” value is -2.16%.
